{"source": "PubChem BioAssay AID1910", "about": "(Broad Institute, 2009)", "note": "Out of some 300,000 compounds screened, about 950 (0.32%) were called active. Only a selection was taken, and actives are over-represented in it overall. Unmarked numbers belong to inactive results.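 The calls were made as follows: active = mean activation of at least 10% of the iron chelator positive control signal, with at least half of replicates also reaching 10%; inconclusive = mean and replicate majority disagree about reaching 10%; inactive = mean and most replicates under 10%.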"}
{"assay": "HIF pathway transcriptional activators, primary screen, cell-based, U2OS HRE-luciferase, luminescence (AID 1910)", "settings": "U2OS HRE-luciferase reporter, active compounds read high, screened at 7.5 µM (by protocol), normalized: DMSO 0%, desferrioxamine 100%"}
{"smiles": "CC(C)C(O)C1CCN(Cc2nc(Cc3ccccc3Cl)no2)CC1", "note": "(stereo unspecified)", "activation": "0.0858%"}
{"smiles": "Cc1cc(C)nc(-n2ncc3c2CC(c2ccc(C(C)C)cc2)CC3=O)n1", "note": "(stereo unspecified)", "activation": "0.0559%"}
{"smiles": "O=C(NC1CC1)C(Cc1ccccc1)NS(=O)(=O)c1ccccc1F", "note": "(stereo unspecified)", "activation": "-30.3%"}
{"smiles": "Cc1onc(-c2ccccc2Cl)c1C(=O)OCc1nnc(-c2ccccc2)o1", "activation": "0.814%"}
{"smiles": "COc1cccc(/C=N/Nc2cc(C)nc(-c3ccccc3O)n2)c1O", "activation": "0.0705%"}
{"smiles": "Cn1cnc2c1c(=O)n(Cc1ccccc1C#N)c(=O)n2C", "activation": "-28%"}
{"smiles": "O=C(CNC(=O)C12CC3CC(CC(C3)C1)C2)OCC(=O)N1CCCCC1", "activation": "-0.325%"}
{"smiles": "COc1ccc(S(=O)(=O)N2CCOC2CNC(=O)C(=O)NCc2ccncc2)cc1OC", "note": "(stereo unspecified)", "activation": "0.131%"}
{"smiles": "CC(=O)N1CCc2c(sc(NC(=O)CCS(=O)(=O)c3ccc(C)cc3)c2C(N)=O)C1", "activation": "-0.0953%"}
{"smiles": "O=C(NC1CCCCC1)c1cc(C2CC2)on1", "activation": "1.35%"}
{"smiles": "c1ccc(-c2nc(NCc3ccco3)c3ccccc3n2)cc1", "activation": "0.461%"}
{"smiles": "CC(=O)N1CCN(CCN=CC2=C(O)CC(C)(C)CC2=O)CC1", "activation": "-0.482%"}
{"smiles": "COc1cccc(N2CC(C(=O)NCc3n[nH]c(=O)c4ccccc34)CC2=O)c1", "note": "(stereo unspecified)", "activation": "3.45%"}
{"smiles": "COc1cc(CNC2CCCC2)c(Br)cc1OCc1ccccc1", "activation": "-0.706%"}
{"smiles": "Cc1cccc(OCCC(=O)Nc2cc(S(=O)(=O)N3CCCCC3)ccc2N2CCOCC2)c1", "activation": "-0.617%"}
{"smiles": "O=C(Cc1ccccc1)n1nc(-c2ccccc2)nc1NCc1ccco1", "activation": "1.38%"}
{"smiles": "C/C(=N\\NC(=O)Cc1ccc(Cl)cc1)c1ccccn1", "activation": "17.7% (active)"}
{"smiles": "COCCNC(=S)N(CCc1c(C)[nH]c2ccc(C)cc12)Cc1cccnc1", "activation": "0.573%"}
{"smiles": "c1ccc(NCc2cccc3ccccc23)nc1", "activation": "-34.2%"}
{"smiles": "O=C(Cc1ccc(Br)cc1)NCCc1ccccc1", "activation": "0.0277%"}
{"smiles": "COc1ccc(C#Cc2c(-c3ccc(OC)cc3)oc3ccc(-c4ccc5c(c4)OCO5)cc23)cc1", "activation": "2.6%"}
{"smiles": "COc1ccccc1C(=O)Nc1ccc(NC(=O)c2ccco2)c(C)c1", "activation": "0.062%"}
{"smiles": "N#CCCN(C(=O)COC(=O)C1CCN(c2ccc(C(F)(F)F)cn2)CC1)c1ccc(F)cc1", "activation": "0.186%"}
{"smiles": "CC(C)N(Cc1ccccc1)C(=O)COC(=O)c1ccccc1SCC(=O)N1CCCC1", "activation": "-0.658%"}
{"smiles": "COc1ccc(NC(=O)CCC(=O)Nc2cc(OC)c(NC(=O)c3ccco3)cc2OC)c(OC)c1", "activation": "-0.226%"}
{"smiles": "COc1ccc(N(CC(=O)Nc2cc(OC)ccc2OC)S(=O)(=O)c2c(C)noc2C)cc1", "activation": "10.1% (active)"}
{"smiles": "CC(C)COc1ccc(C(=O)OCC(=O)NCCC2=CCCCC2)cc1", "activation": "0.818%"}
{"smiles": "CC(OC(=O)CCCc1c[nH]c2ccccc12)C(=O)Nc1ccc(S(N)(=O)=O)cc1", "note": "(stereo unspecified)", "activation": "0.134%"}
{"smiles": "CCS(=O)(=O)Nc1cc(C(=O)OC)ccc1C(=O)OC", "activation": "-0.124%"}
{"smiles": "Oc1ccc(CN2CCN(c3ncccn3)CC2)cc1", "activation": "-0.81%"}
{"smiles": "COc1cc2c(cc1OC)/C(=C/C(=O)c1ccc(NC(C)=O)cc1)NCC2", "activation": "-0.377%"}
{"smiles": "COc1ccc(NC(=O)C(C)N2c3cccc4cccc(c34)S2(=O)=O)c(OC)c1", "note": "(stereo unspecified)", "activation": "0.272%"}
{"smiles": "CC(CN1CCCCC1)OC(=O)c1ccccc1Cl", "note": "(stereo unspecified)", "activation": "-0.0657%"}
{"smiles": "O=C(NCCCN1CCOCC1)c1cc(-c2ccccc2F)no1", "activation": "10.1% (active)"}
{"smiles": "COc1cc(OC)nc(S(C)(=O)=O)n1", "activation": "0.158%"}
{"smiles": "CCOc1ccccc1OCC(=O)Nc1ccccc1C(=O)NC1CC1", "activation": "0.735%"}
{"smiles": "CC(C)CN(CC(C)C)C(=O)CN1c2cccc3cccc(c23)S1(=O)=O", "activation": "-19%"}
{"smiles": "CCNS(=O)(=O)c1ccc(NC(=O)c2cncc(Br)c2)cc1", "activation": "94.2% (active)"}
{"smiles": "Cc1ccc2nc(SCC(=O)N3CCN(c4ccccc4)CC3)nc(=O)n2c1", "activation": "-0.536%"}
{"smiles": "COc1cccc(/C=N/NC(=O)c2[nH]nc3c2CCc2ccccc2-3)c1O", "activation": "46.5% (active)"}
{"smiles": "COc1cc(CN2CCC(C(N)=O)CC2)ccc1OCc1ccccc1", "activation": "5.51%"}
{"smiles": "O=C1CCCN2N=C(SCC(=O)Nc3ccc(Br)cc3)SC2=N1", "activation": "20.5% (active)"}
{"smiles": "Oc1c(CN2CCN(c3ccc(F)cc3)CC2)cc(Cl)c2cccnc12", "activation": "57.7% (active)"}
{"smiles": "Cc1ccc(/C=N/NC(=O)CSc2ccccn2)o1", "activation": "-0.331%"}
{"smiles": "N#Cc1cccc(Nc2c3c(nc4ccccc24)CCCC3)c1", "activation": "-0.204%"}
{"smiles": "COc1ccc(CCNC(=O)CSc2nc(-c3ccc(OC)c(OC)c3)ccc2C#N)cc1", "activation": "225% (active)"}
{"smiles": "COc1ccc(CCNC(=O)CSc2nnc3ccc(-c4ccncc4)nn23)cc1", "activation": "-0.329%"}
{"smiles": "Cc1nc2nc3c(cn2n1)C(=O)CC(c1ccccc1)C3", "note": "(stereo unspecified)", "activation": "842% (active)"}
{"smiles": "CCNC(=S)N1CCN(CCN=CC2=C(O)CC(C)(C)CC2=O)CC1", "activation": "-0.656%"}
{"smiles": "Cc1c(C(=O)Nc2ccccn2)oc2ccc(Br)cc12", "activation": "2.61%"}
{"smiles": "N#CC1(NC(=O)COC(=O)Cc2n[nH]c(=O)c3ccccc23)CCCCC1", "activation": "1.1%"}
{"smiles": "Cc1cccc(C(=O)OC(C)CN2CCN(C)CC2)c1", "note": "(stereo unspecified)", "activation": "3.11%"}
{"smiles": "Cc1ccccc1N1CCN(Cc2nc(Cc3ccccc3F)no2)CC1", "activation": "0.117%"}
{"smiles": "O=C(CSc1nnc2c(n1)[nH]c1ccccc12)NC1CCCCC1", "activation": "0.503%"}
{"smiles": "Oc1ccc(/C=N/Nc2nc(-c3ccccc3F)nc3ccccc23)c(O)c1", "activation": "0.0261%"}
{"smiles": "COc1cc(C2CC(=O)N3CN(Cc4ccccc4)CSC3=C2C#N)ccc1OCc1ccccc1", "note": "(stereo unspecified)", "activation": "227% (active)"}
{"smiles": "O=[N+]([O-])c1ccc(O)c(/C=N/Nc2ccccc2[N+](=O)[O-])c1", "activation": "1.42%"}
{"smiles": "O=C(Nc1ccc(F)c([N+](=O)[O-])c1)C1CCCO1", "note": "(stereo unspecified)", "activation": "-0.403%"}
{"smiles": "COc1ccc2c(c1)CCNC2Cc1ccc(OC)c(O)c1", "note": "(stereo unspecified)", "activation": "0.872%"}
{"smiles": "O=C(N/N=C/c1ccccc1O)C1CCCC1", "activation": "0.236%"}
{"smiles": "Nc1nonc1-n1nnc(C(=O)N/N=C/c2cc(Br)ccc2O)c1CSC1=NCCS1", "activation": "20.7% (active)"}
{"smiles": "Fc1ccc(-c2ccc(NCCN3CCOCC3)nn2)cc1", "activation": "3.51%"}
{"smiles": "COc1ccccc1-c1cc(C(=O)NCCCn2ccnc2)no1", "activation": "0.0935%"}
{"smiles": "CCOc1nc(NCCN2CCOCC2)nc(Nc2ccc(C)cc2)n1", "activation": "296% (active)"}
{"smiles": "Cc1ccccc1OCC(=O)Nc1ccc2c(c1)ncn2C", "activation": "1.83%"}
{"smiles": "C/C(=N\\NC(=O)c1ccccc1F)c1ccccn1", "activation": "1.74%"}
